Bioassay records deposited in PubChem by National Center for Advancing Translational Sciences (NCATS).
D1 antagonist: Antagonist of Human D 1 Dopamine Receptor: qHTS | D(1A) dopamine receptor (Homo sapiens), P21728 | HEK293 TREx D1 cells, calcium flux, dopamine EC80; hits give low values | activity change, negative = inhibition, % at 10 µM | actives 3.2% (n = 360,000); in the data active = activity change below about -30%; note: % is set by controls: 0 for no effect and ±100 for the full control effect
Target sequence (P21728 whole entry, looked up): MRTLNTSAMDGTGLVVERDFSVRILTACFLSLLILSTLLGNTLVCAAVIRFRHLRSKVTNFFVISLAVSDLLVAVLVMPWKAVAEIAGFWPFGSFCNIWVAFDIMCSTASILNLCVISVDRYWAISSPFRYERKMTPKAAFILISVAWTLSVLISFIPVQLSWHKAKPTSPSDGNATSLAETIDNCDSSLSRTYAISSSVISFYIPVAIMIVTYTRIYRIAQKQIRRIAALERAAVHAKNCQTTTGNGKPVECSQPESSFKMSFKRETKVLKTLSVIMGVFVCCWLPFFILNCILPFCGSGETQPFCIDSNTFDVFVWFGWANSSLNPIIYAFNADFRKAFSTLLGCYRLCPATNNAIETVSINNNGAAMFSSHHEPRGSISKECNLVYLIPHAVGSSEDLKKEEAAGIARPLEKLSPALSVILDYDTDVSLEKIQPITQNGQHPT
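Using tetracycline-induced force-coupled D1 Hek293 cells and a calcium dye, signals were followed for 180 s after compound, then for 180 s after EC80 dopamine, to detect inhibitors.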
D3 ag: qHTS of D3 Dopamine Receptor Agonist: qHTS | D(3) dopamine receptor (Homo sapiens), P35462 | D3R DiscoveRx beta-arrestin cells, luminescence, 90 min | max activation, % | actives 0.58% (n = 410,000) | AID 652048, 2013; in the data active = max activation above about 30%; note: 0% is about no effect
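Agonist mode: compounds and dopamine controls were applied to plated cells for 90 min at 37 degrees C after an overnight attachment at 1500 cells/well. Luminescent read-out followed 30 - 60 minutes at room temperature with DiscoveRx detection reagent.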
D1 ag: Allosteric Agonists of the Human D1 Dopamine Receptor: qHTS; D(1A) dopamine receptor (Homo sapiens), P21728; HEK293 T-REx D1 cells, calcium flux, agonist mode; activation, % at 2 µM; actives 1% (n = 360,000); in the data active = activation above about 30%; note: 0% is about no effect
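Agonism was scored from calcium flux recorded over 180 s (1 read/s) after pintool compound addition, following a 10-cycle baseline. Cells were inducible force-coupled HEK293 TREx D1, plated overnight at 30 C and loaded with no-wash calcium dye.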
D1 PAM: Potentiators of Human D1 Dopamine Receptor: qHTS | D(1A) dopamine receptor (Homo sapiens), P21728 | HEK293 TREx D1 cells, calcium flux, dopamine EC20 potentiation | potentiation, % at 10 µM | actives 0.036% (n = 360,000) | AID 504651, 2011; in the data active = potentiation above about 30%; note: 0% is about no effect
DRD3 antagonist: qHTS of D3 Dopamine Receptor Antagonist: qHTS; max response, negative = inhibition, %; actives 2.5% (n = 360,000); D(3) dopamine receptor (Homo sapiens), P35462; D3R cells, DiscoveRx beta-arrestin luminescence, antagonist mode; hits give low values; in the data active = max response below about -50%; inconclusive = no clear call, values can overlap the other calls; note: % is set by controls: 0 for no effect and ±100 for the full control effect
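Cells plated overnight at 1500 cells/well, then exposed to library compounds with dopamine controls for 90 minutes at 37 degrees C. DiscoveRx reagent added for 30–60 minutes at room temperature; luminescence read, quantitative HTS format.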
An asterisk follows results filed as active; ? = inconclusive; · = no result given. The list is not random: actives were taken first. Their share in the collection is about 6%.

SMILES	D1 antagonist	D3 ag	D1 ag	D1 PAM	DRD3 antagonist
CCCS(=O)(=O)N1CC(=O)N(c2cccc(Cl)c2C)C(C)(C(=O)NC2CCCC2)C1 (centres undefined)	-1	-3	-2	0	·
Cc1ccc(-c2noc(-c3ccoc3C)n2)cc1	-8	1	104*	7	20
O=C(CCOc1cccc(Br)c1)Nc1ccc(F)c(S(=O)(=O)N2CCOCC2)c1	-14	-10	11	3	-14
O=C1COc2cc(S(=O)(=O)CCC(=O)NC3CCCCC3)c(Cl)cc2N1	-25	-9	4	-5	·
COc1ccc([C@H]2CC(=O)C=C(c3ccc4c(c3)sc3ccccc34)C2)cc1	·	-5	-1	1	-25
CCCNC(=O)C1(C)CCN(Cc2cccc(OC(=O)c3ccccc3)c2)C1 (centres undefined)	·	-16	·	·	-79*
CCOc1ccc(-c2nnc(Nc3ccc(S(N)(=O)=O)cc3)c3ccccc23)cc1	-28	8	1	-1	·
Cc1ccc(N2C(=O)C3C4C=CC(CNC(=S)Nc5ccc(Cl)cc5)(O4)C3C2=O)cc1 (centres undefined)	-31*	4	13	-10	17
O=C(C=Cc1ccccc1)NCCNC(=O)C=Cc1ccccc1	·	3	·	·	1
CC(=O)c1ccc(Nc2ccc(-c3ccccc3C)nn2)cc1	-4	-2	2	-1	-6
COc1ccc(NC(=O)CN(C)CC(=O)Nc2ccc3c(c2)CCC3)cc1	0	-1	1	9	3
CCOc1ccc(-c2noc([C@@H]3O[C@H](CO)[C@@H](O)[C@H]3O)n2)cc1	·	4	·	·	-17
CCOc1ccccc1C(=O)NCC(c1cccs1)S(=O)(=O)c1ccc(F)c(C)c1 (centres undefined)	2	-1	2	1	·
COc1ccc(-c2nn(C)c3sc(C(=O)NCCN(C)C)cc23)cc1OC	0	-2	0	6	2
CCOC(=O)c1sc(NC(=O)CSc2nccc(C)n2)c(C#N)c1C	·	-2	4	-1	-5
COc1ccccc1NS(=O)(=O)c1ccc(C(=O)NCC(c2ccccc2OC)N(C)C)cc1 (centres undefined)	-1	-5	2	-5	6
C[C@@H](C(=O)Nc1ccc2ccccc2c1)[C@H]1C[C@]1(C)[C@H](NC(=O)c1cccnc1)c1ccccc1	-16	0	-2	-1	-50*
COC(=O)[C@@]12C[C@@H](CC(=O)N3CCOCC3)C(=O)N(Cc3ccco3)C1=CCC(C)(C)C2	·	9	·	·	14
Cc1ccc(CS(=O)(=O)c2ncc(Cl)c(C(=O)Nc3nc4ccc(C)cc4s3)n2)cc1	-29	-13	0	-2	·
O=S(=O)(Nc1ccc(Cl)cc1)c1ccc(NS(=O)(=O)c2ccc3c(c2)OCCO3)cc1	-11	-20	61*	-2	·
COc1ccc(CC(=O)N2CCc3cc(OC)c(OC)cc3C2)cc1	-17	5	3	-2	3
CCCCCn1c(=O)[nH]c2cc(C(=O)NC(C)CC)ccc2c1=O (centres undefined)	5	8	2	-1	·
CCCCN(CC)CCCNC(=O)c1cc2c(-c3ccc(OC)c(OC)c3)nn(C)c2s1	-13	-22	1	-1	-98*
COC(=O)C1CCN(c2nc3ccccc3nc2C(C#N)C(=O)NCCc2ccccc2)CC1 (centres undefined)	-35*	-8	2	-1	31
CN(C)C(CNc1ccc(C(F)(F)F)cn1)c1ccccc1 (centres undefined)	3	-15	8	-7	-59*
SMILES	D1 antagonist	D3 ag	D1 ag	D1 PAM	DRD3 antagonist
CCc1ccc(CNC(=O)c2ccc3nc(SCc4ccc(F)cc4)n(C)c3c2)cc1	3	-7	40*	0	·
O=C(Cn1cc(COc2ccccc2[N+](=O)[O-])nn1)c1ccc(O)cc1	·	37*	·	·	-9
COc1cccc(NC(=S)N2CCC(Cc3ccccc3)CC2)c1	-37*	-6	1	-3	-13
O=C(NNC(=S)Nc1cccc(C(F)(F)F)c1)c1cccc(Cl)c1	6	44*	9	-4	6
COc1ccc(/C=N/Nc2ccccc2C(=O)O)cc1Cn1cc([N+](=O)[O-])cn1	-32*	-9	1	-10	2
O=C(CCC1CCCN(C(=O)c2ccoc2)C1)NCc1ccc(F)c(F)c1 (centres undefined)	2	8	2	0	0
Cc1occc1-c1nnc(SCC(=O)Nc2nc(C(C)(C)C)cs2)o1	·	3	31*	-3	8
O=S(=O)(Nc1cccnc1)c1cccc(C(F)(F)F)c1	-2	-9	0	-1	-12
CC(C)COC(=O)C(N)C(C(=O)OCC(C)C)c1ccccc1 (centres undefined)	-35*	5	2	-5	0
COc1ccc(C(=O)CN2CCN(c3ccc(F)cc3)CC2)cc1	-19	3	2	3	-2
CCOc1ccc(Nc2ncnc3c2c(-c2ccccc2)cn3-c2cccc(C)c2)cc1	-18	0	1	-2	·
COc1cc(NC(=O)Cn2nc(C(F)(F)F)c3c2CCC3)cc(OC)c1OC	-19	-4	17	-2	·
CCOc1ccccc1NC(=O)C(C)N(c1ccccc1)S(C)(=O)=O (centres undefined)	5	37*	-2	-3	·
CCCCc1ccc(NC(=O)CSc2nc(=O)[nH]c3c2CCCC3)cc1	·	1	1	3	·
CCc1cccc(C)c1NC(=O)CCCn1nc(C)c2sc3ccccc3c2c1=O	-39*	4	0	0	·
O=C(COC(=O)c1ccccc1)Nc1cccc(S(=O)(=O)NC2=NCCCCC2)c1	-2	-2	4	-4	20
CC(=O)Nc1cccc(N2C(=O)CC(N3CCC(C(=O)N4CCCCC4)CC3)C2=O)c1 (centres undefined)	2	4	2	-1	-59*
O=S(=O)(c1ccc2ccccc2c1)N1CCN(C2CCN(Cc3ccccc3)CC2)CC1	5	-26	5	-4	-61*
CN1CCN(c2nc(-c3ccccc3)ncc2S(=O)(=O)c2ccccc2)CC1	0	-38	3	-19	-79*
CC(=O)Nc1ccc(N=Cc2c(O)c(C(=O)Nc3ccccc3)cc3ccccc23)cc1	-20	2	186*	4	11
Cc1cccc(-n2cc(CN3CCN(c4ccccn4)CC3)c(-c3cccc(F)c3)n2)c1	0	-10	2	3	?
CNc1oc(Cc2ccccc2)nc1S(=O)(=O)c1ccccc1	-30	4	-2	-1	-89*
Cc1cc(C(=O)NCC2CCCCC2)ccc1[N+](=O)[O-]	0	-9	3	1	-13
CC1CCCC(C)N1/N=C/c1cc(Br)cc(Br)c1O (centres undefined)	14	-9	3	-4	-62*
CC(SC(C)C(=O)NN=Cc1cccc(F)c1)C(=O)NN=Cc1cccc(F)c1 (centres undefined)	·	2	·	·	31
CCCc1cc(-c2n[nH]c(=S)n2CC)cs1	-15	1	2	-12	5
Cc1sc(N)nc1-c1ccc(Oc2ccccc2)cc1	-16	1	1	-6	-21
